High-throughput results: PubChem BioAssay, National Center for Advancing Translational Sciences (NCATS)
Pf Dd2 inh = qHTS Primary assay for Inhibitors of Plasmodium falciparum Dd2 growth in vitro | P. falciparum Dd2 growth, SYBR Green, 72 h | Potency, µM (top dose mostly 28.9 µM), most hits filed as inhibitors | 120,000 compounds, 4.3% hits | AID 1347417, 2020; active = well fitted inhibition curve with a large enough effect; note: nearly all actives have a fitted effect of over 65% in size
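Readout: SYBR Green fluorescence, 485 nm excitation, 535 nm emission, after ~16 h lysis at 37C. Before that, Dd2-infected red cells (2.5% hematocrit) grew 72 h with compound, 29 uM top final concentration.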
Hits are given with their value; – = inactive; [ ] = another dose, or the depositor's remark. Shown is part of a subset that was picked to be rich in hits.

SMILES	Pf Dd2 inh
O=C(O)CCn1ncc2cc(OCC3CCN(C(=O)Cc4ccccc4)CC3)ccc21	–
Cc1ccc(NS(=O)(=O)c2cc(Br)cc3c2N(C(=O)C2CC2)CC3)cc1C	–
COCCNc1ncccc1-c1noc([C@@H]2CCCN2CC(C)(C)C)n1	–
CCCOC(=O)c1c(NC(=O)C(C)Sc2nc(-c3ccccc3)cc(C(F)(F)F)n2)sc(C(=O)N(C)C)c1C (stereo not given)	1.1µM
Cn1cc(S(=O)(=O)c2ccccc2)c(=O)c2cc(F)c(N3CCCC3)cc21	–
Cc1ccc(S(=O)(=O)c2cn(C)c3cc(N4CCCCC4)c(F)cc3c2=O)cc1	–
Cn1cccc1C(=O)N1CCc2nc3cc[nH]n3c(=O)c2C1	–[5.79 µM]
CCN1CCC(N2CC[C@@H]3C(=O)NCCCCCCN(Cc4ccncc4)[C@@H]3C2)CC1	–
COCc1ccc2c(c1)c(OC(C)(C)C(=O)N1CCN(CCO)CC1)nn2Cc1cccnc1	–
CC(C)CNC(=O)N1CCCN(C(=O)C2CC2)C(c2ccccc2)CC(=O)NCC1 (stereo not given)	–
COc1ccc(C(=O)NCCSc2c(C)[nH]c3ccccc23)cc1	–
CCCC(=O)N1Cc2ccccc2CC2(CCCCN2Cc2ccncc2)C1 (stereo not given)	8.9µM
Cc1cc(C(=O)N2CC[C@H](NS(=O)(=O)c3cccs3)C[C@H]2C(=O)N[C@H](Cc2ccccc2)C(N)=O)n(C)n1	–
COc1ccc(C(=O)N2CCCC3(C2)C(=NC2CCCCC2)NC(=O)N3c2cc(F)cc(F)c2)cc1 (stereo not given)	–
Cc1ccc(-n2ncc(C(=O)NCCN3CCCC3)c2C2CCN(C(=O)OC(C)(C)C)CC2)cc1C	–
CCc1ccccc1N(C)C(=O)Nc1cn(CC(C)C)c(=O)c2ccccc12	8.9µM
CCCC(=O)N1CCC2(CC1)C(=O)N(C)c1ccccc12	–
Cc1cccc(NC(=O)N2CCc3c(c4ccccc4n3C)C2)c1C	–
Cc1nc(-c2ccccc2Br)cc([C@H]2CN3CC[C@H]2C[C@@H]3CNC(=O)c2ccco2)n1	–
CC(C)c1ccc(NS(=O)(=O)c2ccc3[nH]c(=O)ccc3c2)cc1	–
CC(C)(CN)N1CCCC1	–
O=C(O)CCC(=O)N1Cc2ccccc2CC2(CCCN2Cc2ccccc2)C1 (stereo not given)	–
COCCn1c(=O)c2c(n1Cc1ccccc1)CN(C(=O)Cc1ccc3c(c1)OCO3)CC2	–
CC(=O)N1Cc2ccccc2CC2(CCCCN2CC2CCOCC2)C1 (stereo not given)	–
CSc1ccc(/C=C/c2nc3ccccc3n2S(=O)(=O)c2cccc(Cl)c2)cc1	–
SMILES	Pf Dd2 inh
CC1CCN(Cc2ccc(C(=O)N[C@@H]3CCNC[C@H]3O)o2)CC1	–
CCCN1CCN(C(=O)C2CCc3ncc(-c4ccsc4)n3C2)CC1 (stereo not given)	–
CC(C)c1noc(C2CCCN(C(=O)Nc3ccccc3)CCC(=O)NCC2)n1 (stereo not given)	–
CCCS(=O)(=O)c1c(S(=O)(=O)CCC)c2cc(C(C)(C)C)ccn2c1C(=O)c1ccc(OC)c(OC)c1	2.82µM
COc1ccc(F)c(CN2CCCC(O)(CN3CCC(C)CC3)C2=O)c1 (stereo not given)	4µM
CN(C)CCN(C)[C@@H]1[C@H](O)[C@H](CO)O[C@@H]1CNC(=O)Nc1ccc(OC(F)(F)F)cc1	–
CN1C(=O)C2(CCN(S(=O)(=O)c3ccc(F)cc3)C2)c2ccccc21 (stereo not given)	–
COc1ccc(-c2cc([C@H]3CN4CC[C@H]3C[C@@H]4CNC(=O)Nc3ccccc3)n(C)n2)cc1OC	5.62µM
COCCNC(=O)c1cnn(-c2ccc(C)cc2C)c1C1CCN(C(=O)OC(C)(C)C)CC1	–
c1csc(-c2nc3nccc(-c4ccncc4)n3n2)c1	–
O=C1NCCCCCN(Cc2cccnc2)[C@H]2CCC[C@@H]12	–
Cc1ccc(-n2ncc(C(=O)NC3CCCC3)c2C2CCN(C(=O)OC(C)(C)C)CC2)c(C)c1	10µM
CCCC(=O)Nc1ccc2nc(SCc3ccc(C)cc3)sc2c1	8.9µM
Cc1cc(C(=O)N2CCCC(c3nnc(Cn4ccnc4C)n3C)C2)no1 (stereo not given)	–
O=[S+]([O-])(c1cccs1)N1CCCC2(CC(c3ccccc3)=NO2)C1 (stereo not given)	–
COCCC1(NS(=O)(=O)c2cccnc2)CCN(S(C)(=O)=O)CC1	–
CS(=O)(=O)N1CCC(NC(=O)c2c(O)cccc2O)CC1	–
COc1ccc(-c2nc(C)nc3c2CCN(C(=O)c2ccccc2F)CC3)cc1	–
CN1C(=O)C2(CCN(Cc3ccnn3C)C2)c2ccccc21 (stereo not given)	–
COc1ccc(-c2cc(-c3cccc(OC)c3OC)cn3cncc23)cc1	1µM
Cc1ccc(-n2ncc(C(=O)NCCCN3CCc4ccccc4C3)c2C2CCN(C(=O)OC(C)(C)C)CC2)c(C)c1	7.1µM
CO[C@H]1C(=O)N(C2CCN(S(=O)(=O)Cc3ccccc3F)CC2)[C@H]1c1ccncc1	–
O=C(c1ccc(C(F)(F)F)cc1)N1CCC2(C1)C(=O)N(Cc1ccccc1)c1ccccc12 (stereo not given)	–
COc1cc2c(cc1OC1CCCC1)NC(=O)C21CCN(c2ncc(F)cn2)CC1	–
CCN1C(=O)C2CC3(CCN(C(=O)C4CCCCC4)CC3)CN2C1=O (stereo not given)	–
SMILES	Pf Dd2 inh
CCN(CC)S(=O)(=O)c1ccc(C(=O)NCCSc2c(-c3ccc(C)cc3)[nH]c3ccccc23)cc1	10µM
O=S(=O)(c1ccccc1)c1nc(-c2cccs2)oc1N1CCCCC1	–
CCCS(=O)(=O)NC[C@H]1C[C@@H]2CCN1C[C@@H]2c1cc(-c2ccc(OC)c(OC)c2)nc(C)n1	–
CC(=O)N1CCN(C2CCOC3(CCN(S(=O)(=O)c4c(C)noc4C)CC3)C2)CC1 (stereo not given)	–
COc1cc(Cl)cc(CN2CCC3(CCOCC3)CC2)c1OC	–
COCC(=O)N1CCN(CC(=O)Nc2ccc(C)cc2)[C@H]2CS(=O)(=O)C[C@H]21	–
COc1ccc(F)c(CN2CCCC(O)(CN3CCC(C(C)C)CC3)C2=O)c1 (stereo not given)	–
O=C(c1ccc2ccnn2c1)N1CCOCC1	–
O=C(NC1CC1)[C@H]1O[C@H](CCN2CCOCC2)CC[C@@H]1O	–
CCOc1ccc(NC(=O)c2cc3cc4cc(OC)ccc4nc3s2)cc1	–
COc1ccc(-c2cc(C(F)(F)F)nc(SCCC(=O)Nc3c(C)cccc3C)n2)cc1	–
COc1cc(-c2nc3nc[nH]n3c2Nc2ccc(C(C)C)cc2)ccc1O	–
O=C(c1ccncc1)N1CC2CCC(C1)N2Cc1cccc(-c2cccs2)c1	–
Cc1nc(-c2cccs2)cc([C@H]2CN3CC[C@H]2C[C@@H]3CNC(=O)c2ccccc2)n1	7.9µM
NC(=O)Cc1c[nH]c2ncc(-c3ccccc3C(F)(F)F)cc12	–
CC[C@H]1CN2CC[C@H]1C[C@@H]2CNC(=O)c1ccc2ccccc2c1	–
Cc1ccc2nc(-c3ccccn3)c(Nc3ccc(F)cc3)n2c1	3.98µM
CC(=O)N1CCCc2cc(S(=O)(=O)N3CCC(C(=O)Nc4c(C)cccc4C)CC3)ccc21	–
Cc1cccc(NS(=O)(=O)c2ccc3[nH]c(=O)ccc3c2)c1C	8.91µM
CCN1CCCCC12Cc1ccccc1CN(C(=O)C1CCN(C)CC1)C2 (stereo not given)	–
COc1cc(Cl)cc(CN2CCC3(CCCNC3)C2)c1OC (stereo not given)	8.9µM
Cn1nccc1-c1ncc2c(n1)OCCN(Cc1ccc(F)cc1F)C2=O	–
O=C1NC(=NC2CCCC2)C2(CCN([S+](=O)([O-])c3cccc(C(F)(F)F)c3)CC2)N1c1cc(F)cc(F)c1	–
CCOc1ccc(CNC(=O)c2c(C)sc3ccn(C)c(=O)c23)cc1	–
Cc1cccc(-c2nc(CCNC(=O)Cc3ccc(F)cc3)cs2)c1	–
CCC1(N2CCN(C(=O)COc3cccc(Cl)c3)CC2)CCN(S(C)(=O)=O)C1 (stereo not given)	–
O=C1CC(c2ccccc2)N(C(=O)C2CCCC2)CCCCCCN1 (stereo not given)	–
CN1C(=O)CC(C(=O)O)C12CCN(C(=O)NCCc1ccccc1)CC2 (stereo not given)	–
